In all, about 33,000 sequences were measured (“E-score (-0.5 to 0.5)”: median about -0.0014, highest 2% from about 0.25 on). The sample as a whole holds a higher share of the highest values than the screen did.
molecular target: T1, Cad1 (UniProt P24813); test: PBM E-score (8-mer binding enrichment) (E-score (-0.5 to 0.5)); higher = stronger / more preferred TF binding; settings: protein concentration: 100 nM; construct: GST-full length
T1 sequence: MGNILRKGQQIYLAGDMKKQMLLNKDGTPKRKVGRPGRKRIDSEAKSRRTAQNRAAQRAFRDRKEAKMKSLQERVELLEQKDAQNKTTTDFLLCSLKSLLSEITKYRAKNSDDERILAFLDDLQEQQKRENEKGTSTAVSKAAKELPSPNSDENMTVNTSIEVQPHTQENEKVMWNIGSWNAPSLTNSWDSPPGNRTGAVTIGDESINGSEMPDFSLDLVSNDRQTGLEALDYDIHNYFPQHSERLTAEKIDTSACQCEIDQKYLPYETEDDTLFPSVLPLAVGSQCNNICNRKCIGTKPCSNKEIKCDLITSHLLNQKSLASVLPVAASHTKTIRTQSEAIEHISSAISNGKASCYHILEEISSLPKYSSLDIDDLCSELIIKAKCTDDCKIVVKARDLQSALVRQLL
In short: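 GST-tagged yeast TFs (full-length or DNA-binding domain) were made by PURExpress in vitro transcription/translation and applied at about 100-200 nM to universal all-10-mer Agilent arrays. The arrays were made double-stranded by primer extension, on fresh or once-stripped slides. Bound protein was detected with fluorescent anti-GST, and scans were normalised with masliner. Each ungapped eight-base word, pooled with its reverse complement, received an E-score (modified Wilcoxon-Mann-Whitney statistic) from the Universal PBM Analysis Suite.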

Sequence | PBM E-score
CTGCTGAA | 0.0549
ATGCGCAG | -0.0137
ATAATTAT | 0.377
ATAATTCG | 0.168
AAAGGACA | -0.0819
CAAGCTTG | -0.294
CCAAATTA | 0.107
GAAAGTAC | -0.0278
CATCGCTC | -0.187
CATATCGC | 0.0925
ATTGAATC | -0.0423
AGAGCGTG | -0.0848
CTGATTTA | 0.0612
TAAGCTGA | 0.208
CGTACCAG | -0.0767
AGCGCTAT | 0.278
GATAGTGA | 0.157
GCTTTGAA | 0.108
AATTTATG | 0.229
AAAAGAAC | 0.118
AAACTAAG | 0.166
ATGACAAC | 0.183
CTACTGCC | -0.162
ACAACTAT | 0.0919
ATCGTTAC | 0.0243

Sequence | PBM E-score
CCTGACAA | -0.0066
AATACTAA | 0.253
CCGGAACA | 0.108
ATTATTAC | 0.0832
GAGCCCAC | -0.1
AGGGGACG | -0.189
AACGCCTG | 0.0294
CGTTACGA | 0.111
ACATAACA | 0.273
TAACTCGA | 0.275
ACTAAGCA | 0.181
CTTTCATC | 0.0102
GATTTTTA | -0.0272
GTATGATA | 0.23
ATAATTAC | 0.295
ACTTGTGG | -0.0436
AACCTCAC | -0.112
CGCGCGGA | 0.212
GCACAAAA | 0.18
AATCGATG | 0.271
GGTTGAGA | -0.224
AGCGGGCC | -0.0503
CGGACGAC | -0.0294
AAACAATA | 0.251
ATAAGAAA | 0.209

Sequence | PBM E-score
ATTTTTAC | 0.0299
CCCACCCC | 0.0432
AGTACTTA | -0.0184
AGAATCGA | 0.0389
AACACCAG | -0.0336
CCACTGTC | -0.0971
AATCATGA | 0.317
CGATATTA | 0.352
AATTACAG | 0.161
ATAATTCC | -0.00553
GCAATTGC | 0.33
TTTATAAA | 0.261
ACGTAATG | 0.147
AACGGAAA | 0.219
AGGTCTCG | -0.2
GTACTTCA | 0.251
ATCCCTTG | -0.131
AGAGTTTG | 0.0139
ATTATGTC | 0.181
ATGTGACA | 0.281
AATAATAT | 0.208
CGGAAAAC | 0.221
TACATTAA | 0.26
ATTATTTC | 0.2
AAAATATT | 0.192

Sequence | PBM E-score
CACGACTA | -0.148
AACGCGAA | 0.298
CATTAGAA | 0.11
AGCCAGAT | -0.239
ACCTGATG | -0.134
GGTCGACA | 0.0882
ACTTACGA | 0.184
ATCGCGCA | 0.0635
GTAAGCGA | 0.281
TATATAAA | 0.23
CCCAGACA | -0.108
ACGTGCGC | 0.122
GGTGCATA | 0.00671
AGGTAAAG | 0.267
GACTAATA | 0.372
GGCATGCC | 0.00621
CCCTACCG | -0.112
ATCGATTC | 0.0832
ATTGTCCC | -0.0923
CACCTAGA | -0.156
AGTCCTAC | -0.0257
AAATTATG | 0.255
CGACCCGC | 0.0365
CACGAAAA | 0.161
GCGAGTTA | 0.0928

Sequence | PBM E-score
CTCAGCCC | -0.21
GCGCAGTA | 0.149
CAAACAAG | 0.0295
ATATCAAA | 0.0329
AATTAGAC | 0.0936
ACTTAGTG | -0.142
GATAACTA | 0.1
CGTGATTC | -0.021
AATCGTGA | 0.0886
ATCGCGAA | 0.243
GACTAACA | 0.218
AATTTAAC | 0.124
CTAATCAA | 0.238
GATTTCGC | 0.28
CTTCCATA | -0.244
AATATCGA | 0.242
GGAAAGAA | -0.177
TAGCCGAA | -0.0837
CGGGGGAG | -0.432
CAAGAGGG | -0.247
GATTAAAA | 0.214
GATATATC | 0.211
ACTAAAAT | 0.255
CTCTGGGA | -0.252
AATTGTAC | 0.252

Sequence | PBM E-score
ACTCGAGG | 0.107
CCTGATTA | 0.31
GACATATA | 0.0919
CAAGCTTA | 0.159
CCGGTTAG | 0.0658
TAAAAATA | 0.277
ATTGATTA | 0.286
CTAATTAC | 0.199
GAATCGTA | 0.0597
AGTCACTA | 0.0232
CTATTACA | 0.123
ACAGCTGT | 0.261
CCATTATC | 0.0253
CGCGCTAA | 0.256
GTCGGTGA | -0.13
TATACTGA | 0.288
GTGTAATA | 0.194
CCGAAACA | 0.0714
GTCTACGA | -0.0725
CTAAAATA | 0.0866
CGTTGCTA | 0.103
AGCTAGTG | -0.0897
GAACATAA | 0.111
ATTGTGAA | 0.0555
TACGAAAA | 0.0721

Sequence | PBM E-score
ATCCGCCA | 0.0883
CTTAATGA | 0.00816
ACAAATAG | 0.182
ACGTAAGC | 0.287
AATTAGAT | 0.252
ATCGTGCG | 0.325
GTTGACTA | 0.0212
AGTCCAGC | -0.112
GGGTCTAC | -0.0723
GTAATTAA | 0.218
CGCGCTTA | 0.262
AATTCGGG | 0.0637
GAGCATCC | -0.169
GCTTACTA | 0.426
AAATATTG | 0.249
AGATTACC | 0.107
ATAATACC | 0.215
CGCTCAAA | 0.0635
CTTTGTAC | 0.0743
GGCCTCAC | 0.0157
CATTACAG | 0.0228
CAACTTAA | 0.0842

— the supplement of paper PMC3334620
